Compound activity: PubChem, The Scripps Research Institute Molecular Screening Center
AHR act – activators of human aryl hydrocarbon receptor. activation, % at 5 µM. AHR-responsive luciferase reporter cells, luminescence. AID 2796. P35869. hit rate 2.5% among 320,000; in the data active = activation above about 47%;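 also: 0% = vehicle wells and 100% = reference agonist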
Target sequence (P35869 whole entry, looked up): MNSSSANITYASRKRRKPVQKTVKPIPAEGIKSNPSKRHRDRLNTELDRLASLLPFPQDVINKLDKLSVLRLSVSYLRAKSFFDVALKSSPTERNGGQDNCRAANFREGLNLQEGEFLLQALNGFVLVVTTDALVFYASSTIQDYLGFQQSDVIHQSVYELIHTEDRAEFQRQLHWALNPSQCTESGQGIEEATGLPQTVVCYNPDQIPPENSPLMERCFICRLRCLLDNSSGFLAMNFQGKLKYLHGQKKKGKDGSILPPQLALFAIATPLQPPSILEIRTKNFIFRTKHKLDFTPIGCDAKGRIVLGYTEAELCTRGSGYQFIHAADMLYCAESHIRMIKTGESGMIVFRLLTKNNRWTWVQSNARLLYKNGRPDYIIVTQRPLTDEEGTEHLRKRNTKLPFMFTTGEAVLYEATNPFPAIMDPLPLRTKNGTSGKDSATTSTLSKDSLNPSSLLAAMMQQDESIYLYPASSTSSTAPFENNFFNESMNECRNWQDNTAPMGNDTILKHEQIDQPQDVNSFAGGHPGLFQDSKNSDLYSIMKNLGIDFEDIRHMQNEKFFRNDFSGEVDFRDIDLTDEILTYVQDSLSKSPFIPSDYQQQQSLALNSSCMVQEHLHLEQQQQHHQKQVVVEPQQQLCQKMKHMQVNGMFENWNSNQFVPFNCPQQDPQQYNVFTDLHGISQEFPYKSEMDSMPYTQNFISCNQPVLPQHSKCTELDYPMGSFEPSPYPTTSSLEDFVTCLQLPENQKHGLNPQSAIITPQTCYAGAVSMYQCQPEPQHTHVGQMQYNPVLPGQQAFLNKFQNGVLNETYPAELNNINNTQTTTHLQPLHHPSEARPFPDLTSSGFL
ssDAF12 agonist – activates DAF-12 receptor from parasite S. stercoralis. hit rate 1% among 370,000. HEK293 ssDAF-12/GRIP1 lit1-tk-luc reporter, luminescence; % of 3 µM dafachronic acid response. activation, % at 6.8 µM;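 active = activation above the mean over all tested compounds plus 3 SD, cut at about 0.9% in these data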;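 also: 0% = DMSO-only wells and 100% = 3 µM delta7-dafachronic acid wells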
hcDAF12 agonist – activators of H. contortus DAF-12 nuclear receptor; HEK293 hcDAF-12 lit1-tk-luc reporter, luminescence; 0% DMSO, 100% Δ7-dafachronic acid; hit rate 1.4% among 370,000; AID 652067; activation, % at 6.8 µM;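 active = activation above the mean of all tested compounds plus 3 SD, cut at about 5.5% in these data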;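 also: 100% = response to 3 µM Δ7-dafachronic acid high control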
DAX1 inh-1 – DAX1 (NR0B1) inhibition, primary screen. HEK293T StAR-luciferase reporter, SF-1/DAX-1 repression relief. inhibition, % at 6.8 µM. hit rate 1.1% among 370,000. AID 652010;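 active = inhibition above the mean over all tested compounds plus 3 SD, cut at about 3.6% in these data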;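 also: 0% = DAX-1 cells with DMSO and 100% = cells lacking DAX-1 with DMSO; higher inhibition means more luminescence from relief of DAX-1 repression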
hgDAF-12 ag – hgDAF-12 agonism, primary luciferase screen. HEK293 GAL4-hgDAF12 UAS-luciferase reporter, agonist luminescence; normalized to butyrate control. activation, % at 6.8 µM. hit rate 1.8% among 370,000;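 active = activation above a cutoff set at the mean of all screened compounds plus 3 SD, cut at about 10% in these data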;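 also: 0% = DMSO wells and 100% = sodium butyrate wells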
DAX1 inh-2 – NR0B1 (DAX1) inhibition; P51843; HEK293 Gal4-DAX1 luciferase reporter, luminescence; inhibition, % at 6.75 µM; hit rate 0.99% among 340,000; AID 504766;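 active = inhibition above the mean over all tested compounds plus 3 SD, cut at about 4.2% in these data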;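 also: 0% = DAX1-transfected cells with DMSO and 100% = empty-vector control cells with DMSO; inhibition shows as a rise in luminescence from relieved DAX1 repression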
* = called active by the depositor. Most compounds without a hit are left out; they make up all but 5.7% or so of the library.

Results for CC(Oc1ccc(Cl)cc1Cl)C(=O)NNC(=O)c1ccncc1 (configuration not stated) ?
AHR act: 3.3; ssDAF12 agonist: -0.3; hcDAF12 agonist: -1.4; DAX1 inh-1: -0.1; hgDAF-12 ag: -1.0; DAX1 inh-2: 4.8*

Results for O=C1Cc2ccccc2Sc2c(OCCN3CCCCC3)cccc21 ?
AHR act: 3.2; ssDAF12 agonist: -1.0; hcDAF12 agonist: 1.0; DAX1 inh-1: 0.1; hgDAF-12 ag: -0.5; DAX1 inh-2: 0.2

What do the screens show for `Cc1cnc(C(=O)Nc2cc(S(=O)(=O)N3CCOCC3)ccc2N2CCN(C)CC2)cn1`?
AHR act: 1.4; ssDAF12 agonist: -0.5; hcDAF12 agonist: -0.1; DAX1 inh-1: -0.1; hgDAF-12 ag: -0.2; DAX1 inh-2: -0.6

Results for COc1ccc(-c2nc(Cn3c(SCc4ccc(C)cc4)nc4ccncc43)c(C)o2)cc1OC ?
AHR act: 12.7; ssDAF12 agonist: -1.2; hcDAF12 agonist: 3.0; DAX1 inh-1: 0.5; hgDAF-12 ag: 11.5*; DAX1 inh-2: 0.3

What do the screens show for `C=CCOc1ccc(/C=C/C(C)=N\O)cc1`?
AHR act: 9.4; ssDAF12 agonist: -0.5; hcDAF12 agonist: 2.8; DAX1 inh-1: 3.9*; hgDAF-12 ag: 8.8; DAX1 inh-2: 2.4

How did CN(C(=O)c1ccc(NC(=O)Cc2ccc(NC(=O)C3CCN(C(=O)C4CCCC4)CC3)cc2)cc1)C1CCCC1 do in these assays?
ssDAF12 agonist: -1.0; hcDAF12 agonist: -1.0; DAX1 inh-1: 0.6; hgDAF-12 ag: 0.4; DAX1 inh-2: 0.2

What do the screens show for `O=C1CCc2cc(S(=O)(=O)Nc3ccccc3Cl)ccc2N1`?
AHR act: 0.6; ssDAF12 agonist: -0.6; hcDAF12 agonist: -0.6; DAX1 inh-1: 1.8; hgDAF-12 ag: 0.4; DAX1 inh-2: 1.3

What do the screens show for `O=C(CN1C(=O)NC2(CCCCC2)C1=O)Nc1cccc(S(=O)(=O)N2CCCC2)c1`?
AHR act: -1.4; ssDAF12 agonist: -0.1; hcDAF12 agonist: -0.7; DAX1 inh-1: 4.6*; hgDAF-12 ag: -0.3; DAX1 inh-2: 1.1

What do the screens show for `CC1CCC2(CC1)NC(=O)N(CC(=O)NCCc1c[nH]c3ccccc13)C2=O` (configuration not stated)?
AHR act: 7.8; ssDAF12 agonist: -0.4; hcDAF12 agonist: 1.5; DAX1 inh-1: -2.0; hgDAF-12 ag: 3.0; DAX1 inh-2: 0.7

What do the screens show for `O=C(CNC(=O)c1ccco1)N/N=C/c1cccs1`?
AHR act: -2.9; ssDAF12 agonist: -1.2; hcDAF12 agonist: -2.4; DAX1 inh-1: 0.6; hgDAF-12 ag: 1.8; DAX1 inh-2: -0.9

How did CCOC(=O)N/N=C/c1c(C)nn(-c2ccccc2Cl)c1Cl do in these assays?
AHR act: 31.2; ssDAF12 agonist: -0.7; hcDAF12 agonist: 4.1; DAX1 inh-1: 0.6; hgDAF-12 ag: 11.1*; DAX1 inh-2: 2.4

How did O=C(NC1CCc2ccccc21)c1cc(COc2cncc(Cl)c2)on1 (configuration not stated) do in these assays?
AHR act: 55.4*; ssDAF12 agonist: -0.6; hcDAF12 agonist: 1.8; DAX1 inh-1: 0.0; hgDAF-12 ag: 6.2; DAX1 inh-2: 0.1

Results for O=C(CSc1nnnn1C1CCCCC1)Nc1ccc2c(c1)OCO2 ?
AHR act: 19.8; ssDAF12 agonist: -1.7; hcDAF12 agonist: -1.8; DAX1 inh-1: -0.3; hgDAF-12 ag: -2.5; DAX1 inh-2: -1.0

What do the screens show for `C=CCOc1cccc(C(=O)Nc2ncn[nH]2)c1`?
AHR act: 57.8*; ssDAF12 agonist: -1.1; hcDAF12 agonist: 0.2; DAX1 inh-1: 1.7; hgDAF-12 ag: -0.2; DAX1 inh-2: 0.5

What do the screens show for `CCOC(=O)C1CCN(C(=O)COc2ccc(S(=O)(=O)NC(C)C)cc2)CC1`?
AHR act: 0.4; ssDAF12 agonist: -1.9; hcDAF12 agonist: -2.0; DAX1 inh-1: -0.2; hgDAF-12 ag: 0.1; DAX1 inh-2: 0.0

Results for Cn1c(N)c(C(=O)COC(=O)Cc2c(F)cccc2Cl)c(=O)n(C)c1=O ?
AHR act: 0.4; ssDAF12 agonist: -0.7; hcDAF12 agonist: 0.4; DAX1 inh-1: -0.5; hgDAF-12 ag: 0.7; DAX1 inh-2: -0.7
